USP2a inh = qHTS Assay for Inhibitors of Ubiquitin-specific Protease USP2a Using CHOP2 as the Reporter | Ubiquitin carboxyl-terminal hydrolase 2 (Homo sapiens), O75604 | USP2 core, Ub-CHOP2 coupled fluorogenic reporter, 485/531 | Potency, µM (highest dose often 38.3 µM), for the others: at the highest dose activity change, negative = inhibition, actives largely listed as inhibitors | 330,000 compounds, 0.01% hits | AID 463254, 2010;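 further: potency means the concentration at half of the fitted maximal effect; plate controls were DMSO wells for no effect and full inhibition by NEM control for full effect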
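USP2 core (10nM final) preincubated 30min RT with compound in 20mM Tris-HCl pH 8.0, 2mM CaCl2, 2mM beta-mercaptoethanol, 0.05% CHAPS; 25nM Ub-CHOP2 plus 25nM reporter substrate added, fluorescence (Ex485/Em531) read after 60min.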
uPA generation = qHTS for Inhibitors of Cell Surface uPA Generation. Potency, µM (top dose mostly 38.3 µM), for inactives: top-dose activity change, negative = inhibition, actives largely listed as inhibitors. AID 540303, 2011. cell surface uPA generation assay, qHTS. 330,000 compounds, 0.31% hits; active means well fitted inhibition curve with a large enough effect; inconclusive means small, poorly fitted or top-dose-only effect; inactive means no such curve, though single readings can be large or run the other way; tested in mouse RAW 264.7 cells; further: potency means the concentration at half of the fitted maximal effect; nearly all actives have a fitted effect of over 55% in size
Six1-Eya2 blk = qHTS Assay for Inhibitors of the Six1/Eya2 Interaction; 360,000 compounds, 0.56% hits; AID 651725, 2012; Homeobox protein SIX1 (Homo sapiens) + Protein phosphatase EYA2 (Homo sapiens), …; activity change, % (no concentration beside the values); AlphaScreen GST-Six1/His-Eya2 binding, biochemical; stronger effect = lower value; in the data active means activity change below about -65%; inconclusive means mostly about -30% to -63%
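GST-Six1 + His-Eya2 (5X stock: 250/500 nM); Tris pH 8.0, 300 mM NaCl, 0.05% BSA, 0.02% Tween 20; GSH donor/Ni acceptor beads; 1 h 37 °C dark; AlphaScreen readout.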
Eya2 inh = qHTS Assay for Inhibitors of the Phosphatase Activity of Eya2 | recombinant Eya2, OMFP fluorescence dephosphorylation (OMFP is methylfluorescein phosphate) | Potency, µM (top dose mostly 76.9 µM), for inactives: at the highest dose activity, negative = inhibition, usual class: inhibitors | 330,000 compounds, 0.006% hits | AID 488837, 2010; further: potency means the concentration at half of the fitted maximal effect
Target sequence (O00167 whole entry, looked up): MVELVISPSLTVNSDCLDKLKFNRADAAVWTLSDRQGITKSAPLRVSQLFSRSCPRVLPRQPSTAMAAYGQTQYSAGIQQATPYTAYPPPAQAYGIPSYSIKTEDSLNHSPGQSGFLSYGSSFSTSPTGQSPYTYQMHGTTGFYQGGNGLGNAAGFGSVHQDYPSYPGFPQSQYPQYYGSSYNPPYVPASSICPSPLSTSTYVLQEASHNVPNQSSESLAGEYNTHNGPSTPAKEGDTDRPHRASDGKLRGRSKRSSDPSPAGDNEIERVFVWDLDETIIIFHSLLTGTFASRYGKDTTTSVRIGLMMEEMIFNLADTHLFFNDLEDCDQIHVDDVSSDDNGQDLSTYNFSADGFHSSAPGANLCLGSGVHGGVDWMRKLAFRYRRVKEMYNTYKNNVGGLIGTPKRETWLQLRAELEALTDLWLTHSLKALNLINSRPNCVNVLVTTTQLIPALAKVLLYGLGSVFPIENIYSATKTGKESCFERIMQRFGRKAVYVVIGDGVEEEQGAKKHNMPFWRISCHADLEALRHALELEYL
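Eya2 protein (added as 0.2 uM solution) was preincubated with compound for 10 min at ambient temperature in 50 mM HEPES pH 7.5, 50 mM NaCl, 5 uM MgCl2, 0.05% BSA, 1 mM DTT. OMFP (added at 50 uM) then reacted 10 min; fluorescence read at 485/525 nm.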
L3MBTL1 inh = qHTS Assay for the Inhibitors of L3MBTL1; AlphaScreen L3MBTL1–H3K9me1 peptide binding; Lethal(3)malignant brain tumor-like protein 1 (Homo sapiens), Q9Y468; 230,000 compounds, 0.66% hits; Potency, µM (series often up to 57.1 µM), inactives show top-dose activity, negative = inhibition, actives largely listed as inhibitors; further: potency means the concentration at half of the fitted maximal effect; nearly all actives have a fitted effect of over 60% in size
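AlphaScreen proximity signal between nickel-chelate acceptor and streptavidin donor beads (final 10 ug/mL) reports binding of 50 nM L3MBTL1 to 75 nM biotin-H3 K9me1 peptide; complex incubated with compounds 30 min at room temperature; cefsulodin titration as control.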
CtBP-E1A inh = qHTS Assay for Inhibitors of the CtBP/E1A Interaction. CtBP / adenovirus E1A interaction (AlphaScreen). AlphaScreen GST-E1A/His-CtBP binding, 1536-well; stronger effect = lower value. activity change, % (no concentration beside the values). 340,000 compounds, 0.49% hits. AID 651724, 2012; in the data active means activity change below about -65%; inconclusive means mostly about -30% to -63%
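GST-E1A and His-tagged CtBP (125 nM each as 5X stock) were preincubated with pin-transferred compound for 2 h at 37 °C in the dark, then glutathione donor and nickel acceptor beads were added for 1 h before AlphaScreen reading.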
Numbers without * were called inactive; ? = inconclusive; . = no result shown. Shown are actives, neighbours in structure and some others; about 1.2% of the full set was active somewhere. Unless noted, the call rests on the fitted dose curve; in most records, active means well fitted curve in the direction sought with a large enough effect; inconclusive means small, poorly fitted or top-dose-only effect, or another doubt; inactive means no such curve, though single readings can be large; an effect the other way counts as inactive or inconclusive. Unless noted, on the % scale 0 is the no-effect control and ±100 the full control effect.

SMILES	USP2a inh	uPA generation	Six1-Eya2 blk	Eya2 inh	L3MBTL1 inh	CtBP-E1A inh
COc1cc2c(cc1OC)-c1c(OC)c(OC)cc3c1C(C2)N(C)CC3 (centres undefined)	-1.1%	-25.5%	?	-14.4%	-5.8%	?
Cc1ccc(S(=O)(=O)Nc2cccc3c2O[C@H](CN(C)C(=O)Nc2cccc4ccccc24)[C@H](C)CN([C@H](C)CO)C3=O)cc1	-0.4%	?	-9.2	11.3%	-0.6%	-1.2
COc1ccc(N2C(=O)NC(=O)/C(=C/c3ccc([N+](=O)[O-])s3)C2=O)cc1	-2.0%	?	-72.7*	-3.2%	.	.
O=C1NC[C@H](c2ccccc2)OC(=O)[C@H](Cc2ccc(F)cc2)C/C=C\C[C@H]1CC(=O)N(CCO)Cc1ccccc1	-6.9%	-24.0%	7.0	2.6%	3.3%	22.1
Cn1c(=O)oc2cc(S(=O)(=O)N3CCCc4ccccc43)ccc21	1.9%	2.24µM*	10.6	0.1%	.	18.1
Cc1cc(-c2ccccc2)n(-c2cc(N/N=C/c3ccccc3O)ncn2)n1	3.3%	10µM*	-5.7	-3.2%	-2.5%	20.3
Oc1ccccc1O	1.7%	?	13.8	0.3%	17.8µM*	-19.0
Cc1ccc(N/C(N)=N/c2nc(CSc3nnc(C)s3)cc(=O)[nH]2)c(C)c1	1.6%	3.55µM*	5.1	-6.4%	0.9%	.
CC(C)c1ccc(N2C(=O)NC(=O)/C(=C\C=C\c3ccco3)C2=O)cc1	7.7%	-15.5%	-18.9	16.8%	.	-0.5
COc1cccc(N2C(=O)NC(=O)/C(=C/c3ccc([N+](=O)[O-])s3)C2=O)c1	0.0%	1.7%	?	6.0%	.	-22.4
Cc1cc(C)c2sc(NC(=O)c3ccc([N+](=O)[O-])o3)nc2c1	0.5%	?	2.1	9.0%	13.3%	1.5
CC(C)C[C@@H](C(=O)NC1CCN(Cc2ccccc2)CC1)N1C(=O)N2CCc3c([nH]c4ccccc34)[C@@]2(C)C1=O	-1.2%	?	?	-13.0%	?	-26.1
CCN1C(=O)C(=C/C=C/c2ccco2)C(=O)N(CC)C1=S	2.1%	-4.0%	?	23.8%	12.6µM*	2.6
C=CCC[C@H](Cc1ccc(F)cc1)C(=O)OC[C@@H](Cc1c[nH]c2ccccc12)NC(=O)[C@H](CC=C)CC(=O)N(CCO)Cc1ccccc1	-9.3%	?	-9.2	-1.6%	-11.4%	-7.8
CC1=CC2/C=C(\C)CCC(O)C(O)/C=C/C(=O)C23C(=O)NC(CC(C)C)C3C1C (centres undefined)	5.1%	1µM*	0.5	-6.5%	2.8%	2.4
COc1cc2c(cc1OC)-c1c(OC)c(OC)cc3ccnc(c13)C2=O	-1.6%	?	?	6.9%	0.0%	-71.3*
COc1ccc(N2C(=O)NC(=O)/C(=C\c3ccc([N+](=O)[O-])s3)C2=O)cc1	-0.4%	-4.0%	?	16.2%	22.4µM*	-20.7
CCN1C(=O)C(=C2C=C(C)N(Cc3ccco3)C(C)=C2)C(=O)N(CC)C1=S	1.0%	-0.8%	15.2	23.0%	38.4%	10.6
O=C1NC(=O)N(Cc2ccccc2)C(=O)/C1=C/C=C/c1ccco1	4.6%	?	4.6	13.2%	28.2µM*	-3.3
NC(=O)[C@H]1CC2(CC(c3cccc(NC(=O)COc4ccc(Cl)cc4)c3)=NO2)CN1C(=O)Cc1ccc([N+](=O)[O-])cc1 (some centres undefined)	2.8%	?	1.0	4.3%	.	-4.4

Screening results: PubChem BioAssay, National Center for Advancing Translational Sciences (NCATS)
